# In PubChem BioAssay AID1159580 (chemical genetic matrix, 2015):
# Out of some 5,500 compounds screened, about 2,000 (36%) were called active. About 18% were inconclusive and are not listed. Rule as the data show it: active = normalized growth mostly below about 0.91 (no sharp cut-off); inconclusive = no clear call, values can overlap the other calls; inactive = mostly above about 0.92. This is one part of the list.
# Assay: chemical genetic growth profiling, strain panel (AID 1159580);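 also: tested at 20 µM; growth read once vehicle control cultures reached saturation at 30 °C; 1 = growth at the plate median or of vehicle wells; lower values mean less growth of the strain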
# Conditions: growth OD
smiles,measurement,setting,value
CC1=CCc2c(cc3oc(C)cc(=O)c3c2O)OC1,normalized growth,"S. cerevisiae deletion strains, locus YJR075W, strain HOC1, stronger effect = lower value",0.926 (inactive)
same,normalized growth,"S. cerevisiae deletion strains, locus YKL009W, strain mrt4, stronger effect = lower value",0.912 (inactive)
same,normalized growth,"S. cerevisiae deletion strains, locus YKL068W, stronger effect = lower value",0.974 (inactive)
same,normalized growth,"S. cerevisiae deletion strains, locus YKL085W, strain MDH1 (second series), stronger effect = lower value",0.903 (active)
same,normalized growth,"S. cerevisiae deletion strains, locus YKL085W, strain MDH1, stronger effect = lower value",0.903 (active)
same,normalized growth,"S. cerevisiae deletion strains, locus YKL160W, strain elf1, stronger effect = lower value",0.978 (inactive)
same,normalized growth,"S. cerevisiae deletion strains, locus YKL190W, strain CNB1, stronger effect = lower value",0.902 (active)
same,normalized growth,"S. cerevisiae deletion strains, locus YKR001C, strain vps1, stronger effect = lower value",0.759 (active)
same,normalized growth,"S. cerevisiae deletion strains, locus YKR026C, strain gcn3, stronger effect = lower value",0.951 (inactive)
same,normalized growth,"S. cerevisiae deletion strains, locus YKR091W, strain srl3, stronger effect = lower value",0.977 (inactive)
same,normalized growth,"S. cerevisiae deletion strains, locus YLL001W, strain dnm1, stronger effect = lower value",0.968 (inactive)
same,normalized growth,"S. cerevisiae deletion strains, locus YLL026W, stronger effect = lower value",0.97 (inactive)
same,normalized growth,"S. cerevisiae deletion strains, locus YLL041C, strain sdh2, stronger effect = lower value",0.972 (inactive)
same,normalized growth,"S. cerevisiae deletion strains, locus YLR027C, strain aat2, stronger effect = lower value",0.984 (inactive)
same,normalized growth,"S. cerevisiae deletion strains, locus YLR039C, strain RIC1, stronger effect = lower value",0.766 (inactive)
same,normalized growth,"S. cerevisiae deletion strains, locus YLR058C, strain SHM2, stronger effect = lower value",0.923 (inactive)
same,normalized growth,"S. cerevisiae deletion strains, locus YLR102C, strain apc9, stronger effect = lower value",0.97 (inactive)
same,normalized growth,"S. cerevisiae deletion strains, locus YLR113W, strain HOG1, stronger effect = lower value",0.931 (inactive)
same,normalized growth,"S. cerevisiae deletion strains, locus YLR221C, strain rsa3, stronger effect = lower value",0.944 (inactive)
same,normalized growth,"S. cerevisiae deletion strains, locus YLR258W, strain gsy2, stronger effect = lower value",0.95 (inactive)
same,normalized growth,"S. cerevisiae deletion strains, locus YLR262C, strain YPT6 (second series), stronger effect = lower value",0.883 (inactive)
same,normalized growth,"S. cerevisiae deletion strains, locus YLR262C, strain YPT6, stronger effect = lower value",0.772 (inactive)
same,normalized growth,"S. cerevisiae deletion strains, locus YLR268W, strain sec22, stronger effect = lower value",0.869 (active)
same,normalized growth,"S. cerevisiae deletion strains, locus YLR320W, strain mms22, stronger effect = lower value",0.932 (inactive)
same,normalized growth,"S. cerevisiae deletion strains, locus YLR330W, strain CHS5, stronger effect = lower value",0.944 (inactive)
same,normalized growth,"S. cerevisiae deletion strains, locus YLR342W, strain FKS1 (second series), stronger effect = lower value",0.792 (active)
same,normalized growth,"S. cerevisiae deletion strains, locus YLR342W, strain FKS1, stronger effect = lower value",1 (inactive)
same,normalized growth,"S. cerevisiae deletion strains, locus YLR357W, strain rsc2, stronger effect = lower value",1.01 (inactive)
same,normalized growth,"S. cerevisiae deletion strains, locus YLR370C, strain arc18, stronger effect = lower value",0.998 (inactive)
same,normalized growth,"S. cerevisiae deletion strains, locus YLR371W, strain rom2, stronger effect = lower value",0.916 (inactive)
same,normalized growth,"S. cerevisiae deletion strains, locus YLR384C, strain iki3, stronger effect = lower value",0.988 (inactive)
same,normalized growth,"S. cerevisiae deletion strains, locus YLR418C, strain cdc73, stronger effect = lower value",0.639 (active)
same,normalized growth,"S. cerevisiae deletion strains, locus YML016C, strain PPZ1, stronger effect = lower value",0.953 (inactive)
same,normalized growth,"S. cerevisiae deletion strains, locus YML032C, strain rad52, stronger effect = lower value",0.917 (inactive)
same,normalized growth,"S. cerevisiae deletion strains, locus YML120C, strain ndi1, stronger effect = lower value",0.957 (inactive)
same,normalized growth,"S. cerevisiae deletion strains, locus YML124C, strain tub3, stronger effect = lower value",0.966 (inactive)
same,normalized growth,"S. cerevisiae deletion strains, locus YMR058W, strain fet3, stronger effect = lower value",0.936 (inactive)
same,normalized growth,"S. cerevisiae deletion strains, locus YMR078C, strain ctf18, stronger effect = lower value",0.956 (inactive)
same,normalized growth,"S. cerevisiae deletion strains, locus YMR125W, strain sto1, stronger effect = lower value",0.975 (inactive)
same,normalized growth,"S. cerevisiae deletion strains, locus YMR129W, stronger effect = lower value",0.967 (inactive)
same,normalized growth,"S. cerevisiae deletion strains, locus YMR205C, strain PFK2, stronger effect = lower value",0.971 (inactive)
same,normalized growth,"S. cerevisiae deletion strains, locus YMR223W, strain ubp8, stronger effect = lower value",0.902 (active)
same,normalized growth,"S. cerevisiae deletion strains, locus YMR231W, strain pep5, stronger effect = lower value",0.998 (inactive)
same,normalized growth,"S. cerevisiae deletion strains, locus YMR263W, strain SAP30, stronger effect = lower value",0.865 (active)
same,normalized growth,"S. cerevisiae deletion strains, locus YMR307W, strain GAS1, stronger effect = lower value",0.733 (inactive)
same,normalized growth,"S. cerevisiae deletion strains, locus YNL067W, strain RPL9B, stronger effect = lower value",0.844 (active)
same,normalized growth,"S. cerevisiae deletion strains, locus YNL071W, strain lat1, stronger effect = lower value",0.979 (inactive)
same,normalized growth,"S. cerevisiae deletion strains, locus YNL128W, strain TEP1, stronger effect = lower value",0.881 (inactive)
same,normalized growth,"S. cerevisiae deletion strains, locus YNL153C, strain GIM3, stronger effect = lower value",0.858 (active)
same,normalized growth,"S. cerevisiae deletion strains, locus YNL183C, strain NPR1, stronger effect = lower value",0.92 (inactive)
same,normalized growth,"S. cerevisiae deletion strains, locus YNL209W, strain ssb2, stronger effect = lower value",1.01 (inactive)
same,normalized growth,"S. cerevisiae deletion strains, locus YNL233W, strain BNI4, stronger effect = lower value",0.807 (active)
same,normalized growth,"S. cerevisiae deletion strains, locus YNL248C, strain rpa49, stronger effect = lower value",0.971 (inactive)
same,normalized growth,"S. cerevisiae deletion strains, locus YNL250W, strain rad50, stronger effect = lower value",0.971 (inactive)
same,normalized growth,"S. cerevisiae deletion strains, locus YNL271C, strain bni1, stronger effect = lower value",0.959 (inactive)
same,normalized growth,"S. cerevisiae deletion strains, locus YNL298W, strain CLA4, stronger effect = lower value",0.925 (inactive)
same,normalized growth,"S. cerevisiae deletion strains, locus YNL307C, strain MCK1, stronger effect = lower value",0.651 (active)
same,normalized growth,"S. cerevisiae deletion strains, locus YNL322C, strain KRE1 (second series), stronger effect = lower value",0.984 (inactive)
same,normalized growth,"S. cerevisiae deletion strains, locus YNL322C, strain KRE1, stronger effect = lower value",0.94 (inactive)
same,normalized growth,"S. cerevisiae deletion strains, locus YNR049C, strain mso1, stronger effect = lower value",0.981 (inactive)
same,normalized growth,"S. cerevisiae deletion strains, locus YNR052C, strain pop2, stronger effect = lower value",0.973 (inactive)
same,normalized growth,"S. cerevisiae deletion strains, locus YOL006C, strain TOP1, stronger effect = lower value",0.554 (inactive)
same,normalized growth,"S. cerevisiae deletion strains, locus YOL012C, strain htz1",1.55 (inactive)
same,normalized growth,"S. cerevisiae deletion strains, locus YOL147C, strain pex11, stronger effect = lower value",0.922 (active)
same,normalized growth,"S. cerevisiae deletion strains, locus YOR001W, strain rrp6, stronger effect = lower value",0.969 (inactive)
same,normalized growth,"S. cerevisiae deletion strains, locus YOR061W, strain CKA2, stronger effect = lower value",0.972 (inactive)
same,normalized growth,"S. cerevisiae deletion strains, locus YOR069W, strain VPS5, stronger effect = lower value",0.973 (inactive)
same,normalized growth,"S. cerevisiae deletion strains, locus YOR070C, strain gyp1, stronger effect = lower value",0.965 (inactive)
same,normalized growth,"S. cerevisiae deletion strains, locus YOR080W, strain dia2, stronger effect = lower value",0.986 (inactive)
same,normalized growth,"S. cerevisiae deletion strains, locus YOR083W, strain WHI5, stronger effect = lower value",0.951 (inactive)
same,normalized growth,"S. cerevisiae deletion strains, locus YOR106W, strain vam3, stronger effect = lower value",0.945 (inactive)
same,normalized growth,"S. cerevisiae deletion strains, locus YOR136W, strain idh2, stronger effect = lower value",0.963 (inactive)
same,normalized growth,"S. cerevisiae deletion strains, locus YOR144C, strain elg1, stronger effect = lower value",0.979 (inactive)
same,normalized growth,"S. cerevisiae deletion strains, locus YOR184W, strain ser1, stronger effect = lower value",0.782 (active)
same,normalized growth,"S. cerevisiae deletion strains, locus YOR231W, strain MKK1, stronger effect = lower value",0.958 (inactive)
same,normalized growth,"S. cerevisiae deletion strains, locus YOR265W, strain rbl2, stronger effect = lower value",0.983 (inactive)
same,normalized growth,"S. cerevisiae deletion strains, locus YOR270C, strain vph1, stronger effect = lower value",0.683 (active)
same,normalized growth,"S. cerevisiae deletion strains, locus YOR290C, strain snf2, stronger effect = lower value",0.979 (inactive)
same,normalized growth,"S. cerevisiae deletion strains, locus YOR316C, strain cot1, stronger effect = lower value",0.974 (inactive)
same,normalized growth,"S. cerevisiae deletion strains, locus YPL051W, strain arl3, stronger effect = lower value",0.976 (inactive)
same,normalized growth,"S. cerevisiae deletion strains, locus YPL055C, strain LGE1, stronger effect = lower value",0.716 (active)
same,normalized growth,"S. cerevisiae deletion strains, locus YPL078C, strain atp4, stronger effect = lower value",0.926 (inactive)
same,normalized growth,"S. cerevisiae deletion strains, locus YPL106C, strain sse1, stronger effect = lower value",0.952 (inactive)
same,normalized growth,"S. cerevisiae deletion strains, locus YPL240C, strain hsp82, stronger effect = lower value",0.97 (inactive)
same,normalized growth,"S. cerevisiae deletion strains, locus YPL241C, strain CIN2, stronger effect = lower value",0.973 (inactive)
same,normalized growth,"S. cerevisiae deletion strains, locus YPL256C, strain CLN2, stronger effect = lower value",0.99 (inactive)
same,normalized growth,"S. cerevisiae deletion strains, locus YPR119W, strain clb2, stronger effect = lower value",0.956 (inactive)
same,normalized growth,"S. cerevisiae deletion strains, locus YPR141C, strain kar3, stronger effect = lower value",0.972 (inactive)
same,normalized growth,"S. cerevisiae deletion strains, locus YPR163C, strain tif3, stronger effect = lower value",0.921 (inactive)
same,normalized growth,"S. cerevisiae deletion strains, locus YPR167C, strain met16, stronger effect = lower value",0.963 (inactive)
same,normalized growth,"S. cerevisiae deletion strains, strain wtn01, stronger effect = lower value",0.843 (active)
same,normalized growth,"S. cerevisiae strains, strain wild type, stronger effect = lower value",0.878 (active)
